In PubChem BioAssay AID1159580 (chemical genetic matrix, 2015):
About 2,000 (36%) of roughly 5,500 compounds were called active. Not shown: some 18% with an inconclusive outcome. No stated cut-off is given here; in the data, active means normalized growth mostly below about 0.91 (no sharp cut-off); inconclusive means no clear call, values can overlap the other calls; inactive means mostly above about 0.92. The list shows a part of the results.

Assay: chemical genetic growth profiling, strain panel (AID 1159580);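 further: tested at 20 µM; growth read once vehicle control cultures reached saturation at 30 °C; 1 = growth at the plate median or of vehicle wells; lower values mean less growth of the strain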
Conditions: growth OD

Measured: normalized growth

COc1ccc(-c2cc(=O)c3c(OC)cc(OC)cc3o2)cc1
inactive: S. cerevisiae deletion strains, locus YAL013W, strain DEP1, active compounds read low 0.981 | S. cerevisiae deletion strains, locus YBR021W, strain FUR4, active compounds read low 0.903 | S. cerevisiae deletion strains, locus YBR229C, strain ROT2, active compounds read low 1 | S. cerevisiae deletion strains, locus YCL029C, strain bik1, active compounds read low 1.01 | S. cerevisiae deletion strains, locus YDL035C, strain GPR1, active compounds read low 0.981 | S. cerevisiae deletion strains, locus YDL074C, strain BRE1, active compounds read low 0.905 | S. cerevisiae deletion strains, locus YDL101C, strain DUN1, active compounds read low 0.988 | S. cerevisiae deletion strains, locus YDL134C, strain PPH21, active compounds read low 0.984 | S. cerevisiae deletion strains, locus YDL185W, strain tfp1, active compounds read low 0.996 | S. cerevisiae deletion strains, locus YDL192W, strain arf1, active compounds read low 0.986 | S. cerevisiae deletion strains, locus YDR101C, strain arx1, active compounds read low 0.977 | S. cerevisiae deletion strains, locus YDR150W, strain NUM1, active compounds read low 1 | S. cerevisiae deletion strains, locus YDR162C, strain NBP2, active compounds read low 0.944 | S. cerevisiae deletion strains, locus YDR318W, strain mcm21, active compounds read low 0.973 | S. cerevisiae deletion strains, locus YDR388W, active compounds read low 0.99 | S. cerevisiae deletion strains, locus YDR502C, strain sam2, active compounds read low 0.963 | S. cerevisiae deletion strains, locus YEL061C, strain CIN8, active compounds read low 0.997 | S. cerevisiae deletion strains, locus YER110C, active compounds read low 1.02 | S. cerevisiae deletion strains, locus YER155C, strain BEM2, active compounds read low 0.993 | S. cerevisiae deletion strains, locus YER167W, strain BCK2, active compounds read low 0.989 | S. cerevisiae deletion strains, locus YGL078C, strain dbp3, active compounds read low 1 | S. cerevisiae deletion strains, locus YGL086W, strain mad1, active compounds read low 1 | S. cerevisiae deletion strains, locus YGL248W, strain PDE1, active compounds read low 0.988 | S. cerevisiae deletion strains, locus YGR078C, strain PAC10, active compounds read low 0.948 | S. cerevisiae deletion strains, locus YGR135W, strain pre9, active compounds read low 0.926 | S. cerevisiae deletion strains, locus YGR229C, strain SMI1, active compounds read low 0.873 | S. cerevisiae deletion strains, locus YGR252W, strain gcn5, active compounds read low 0.834 | S. cerevisiae deletion strains, locus YHR030C, strain SLT2, active compounds read low 0.997 | S. cerevisiae deletion strains, locus YHR079C, strain IRE1 (second series), active compounds read low 0.979 | S. cerevisiae deletion strains, locus YHR094C, strain hxt1, active compounds read low 1.01 | S. cerevisiae deletion strains, locus YHR129C, strain ARP1, active compounds read low 0.99 | S. cerevisiae deletion strains, locus YHR200W, strain rpn10, active compounds read low 0.992 | S. cerevisiae deletion strains, locus YIL066C, strain RNR3, active compounds read low 0.965 | S. cerevisiae deletion strains, locus YIL073C, strain SPO22, active compounds read low 0.983 | S. cerevisiae deletion strains, locus YIL125W, strain kgd1, active compounds read low 1.01 | S. cerevisiae deletion strains, locus YIR030C, strain dcg1, active compounds read low 0.993 | S. cerevisiae deletion strains, locus YJL095W, strain BCK1, active compounds read low 0.888 | S. cerevisiae deletion strains, locus YJL134W, strain LCB3, active compounds read low 0.994 | S. cerevisiae deletion strains, locus YJL168C, strain set2, active compounds read low 0.998 | S. cerevisiae deletion strains, locus YJL187C, strain SWE1 (second series), active compounds read low 0.957 | S. cerevisiae deletion strains, locus YJR043C, strain POL32, active compounds read low 0.983 | S. cerevisiae deletion strains, locus YJR075W, strain HOC1, active compounds read low 0.968 | S. cerevisiae deletion strains, locus YKL009W, strain mrt4, active compounds read low 0.987 | S. cerevisiae deletion strains, locus YKL068W, active compounds read low 1.01 | S. cerevisiae deletion strains, locus YKL085W, strain MDH1 (second series), active compounds read low 1.01 | S. cerevisiae deletion strains, locus YKL085W, strain MDH1, active compounds read low 1.01 | S. cerevisiae deletion strains, locus YKL190W, strain CNB1, active compounds read low 0.996 | S. cerevisiae deletion strains, locus YKR001C, strain vps1, active compounds read low 0.996 | S. cerevisiae deletion strains, locus YLR039C, strain RIC1, active compounds read low 1.03 | S. cerevisiae deletion strains, locus YLR058C, strain SHM2, active compounds read low 0.988 | S. cerevisiae deletion strains, locus YLR102C, strain apc9, active compounds read low 0.998 | S. cerevisiae deletion strains, locus YLR262C, strain YPT6, active compounds read low 1.02 | S. cerevisiae deletion strains, locus YLR268W, strain sec22, active compounds read low 0.95 | S. cerevisiae deletion strains, locus YLR330W, strain CHS5, active compounds read low 0.999 | S. cerevisiae deletion strains, locus YLR342W, strain FKS1 (second series), active compounds read low 0.951 | S. cerevisiae deletion strains, locus YLR371W, strain rom2, active compounds read low 1.01 | S. cerevisiae deletion strains, locus YLR418C, strain cdc73, active compounds read low 0.869 | S. cerevisiae deletion strains, locus YML016C, strain PPZ1, active compounds read low 1 | S. cerevisiae deletion strains, locus YML032C, strain rad52, active compounds read low 0.969 | S. cerevisiae deletion strains, locus YML124C, strain tub3, active compounds read low 1 | S. cerevisiae deletion strains, locus YMR078C, strain ctf18, active compounds read low 0.988 | S. cerevisiae deletion strains, locus YMR223W, strain ubp8, active compounds read low 0.972 | S. cerevisiae deletion strains, locus YMR263W, strain SAP30, active compounds read low 0.95 | S. cerevisiae deletion strains, locus YMR307W, strain GAS1, active compounds read low 0.839 | S. cerevisiae deletion strains, locus YNL067W, strain RPL9B, active compounds read low 0.962 | S. cerevisiae deletion strains, locus YNL128W, strain TEP1, active compounds read low 0.981 | S. cerevisiae deletion strains, locus YNL153C, strain GIM3, active compounds read low 0.955 | S. cerevisiae deletion strains, locus YNL233W, strain BNI4, active compounds read low 0.923 | S. cerevisiae deletion strains, locus YNL250W, strain rad50, active compounds read low 1.01 | S. cerevisiae deletion strains, locus YNL271C, strain bni1, active compounds read low 1.02 | S. cerevisiae deletion strains, locus YNL298W, strain CLA4, active compounds read low 1 | S. cerevisiae deletion strains, locus YNL307C, strain MCK1, active compounds read low 0.93 | S. cerevisiae deletion strains, locus YNL322C, strain KRE1, active compounds read low 1.01 | S. cerevisiae deletion strains, locus YNR052C, strain pop2, active compounds read low 0.995 | S. cerevisiae deletion strains, locus YOL006C, strain TOP1, active compounds read low 0.858 | S. cerevisiae deletion strains, locus YOL012C, strain htz1 1.8 | S. cerevisiae deletion strains, locus YOL147C, strain pex11, active compounds read low 0.989 | S. cerevisiae deletion strains, locus YOR061W, strain CKA2, active compounds read low 0.999 | S. cerevisiae deletion strains, locus YOR069W, strain VPS5, active compounds read low 1 | S. cerevisiae deletion strains, locus YOR136W, strain idh2, active compounds read low 0.996 | S. cerevisiae deletion strains, locus YOR144C, strain elg1, active compounds read low 1 | S. cerevisiae deletion strains, locus YOR184W, strain ser1, active compounds read low 0.967 | S. cerevisiae deletion strains, locus YOR316C, strain cot1, active compounds read low 1 | S. cerevisiae deletion strains, locus YPL055C, strain LGE1, active compounds read low 0.92 | S. cerevisiae deletion strains, locus YPL241C, strain CIN2, active compounds read low 0.996 | S. cerevisiae deletion strains, locus YPR119W, strain clb2, active compounds read low 1 | S. cerevisiae deletion strains, locus YPR141C, strain kar3, active compounds read low 1.01 | S. cerevisiae deletion strains, locus YPR163C, strain tif3, active compounds read low 0.971 | S. cerevisiae deletion strains, locus YPR167C, strain met16, active compounds read low 1 | S. cerevisiae deletion strains, strain wtn01, active compounds read low 0.963 | S. cerevisiae strains, strain wild type, active compounds read low 0.992
